Experiments:
Experiment in all cases: DAPPL (digital affinity profiling via proximity ligation, sequencing); 10 mM Tris-HCl pH 7.5, 50 mM NaCl, 1 mM DTT, 4% glycerol, room temperature, 30 min; GST-TFs on glutathione beads, 16-mer random dsDNA library, 0.1% formaldehyde crosslink after washing; high values mean tight binding
Details in all cases: protein: recombinant; tags: N-terminal GST; dsDNA, one strand shown
ELK1 = target: T1, ELK1 (Homo sapiens, UniProt P19419 1-428)
T1 sequence: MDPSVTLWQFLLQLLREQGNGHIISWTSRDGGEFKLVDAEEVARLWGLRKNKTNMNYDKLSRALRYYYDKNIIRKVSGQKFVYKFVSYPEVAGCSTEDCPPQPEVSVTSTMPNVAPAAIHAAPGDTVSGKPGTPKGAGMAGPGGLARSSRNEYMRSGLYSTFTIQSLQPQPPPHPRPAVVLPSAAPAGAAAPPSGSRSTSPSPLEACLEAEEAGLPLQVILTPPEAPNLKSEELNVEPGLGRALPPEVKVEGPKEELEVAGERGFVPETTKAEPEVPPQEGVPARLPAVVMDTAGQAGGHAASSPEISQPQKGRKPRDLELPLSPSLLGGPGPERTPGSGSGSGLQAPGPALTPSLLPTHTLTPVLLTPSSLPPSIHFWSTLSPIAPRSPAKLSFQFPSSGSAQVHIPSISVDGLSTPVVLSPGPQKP
Procedure, shortened: (§1)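 A tag-only sample was pooled with DNA-barcoded human transcription factors that had been expressed in yeast as GST fusions and captured on glutathione beads. The pools were incubated for 30 min at room temperature with 200 nmole of a random double-stranded 16-mer DNA library in Tris/NaCl/DTT/glycerol buffer, then washed, crosslinked with 0.1% formaldehyde, proximity-ligated (BsaI/T4 ligase, 1 h, 37 °C), PCR-amplified and sequenced on an Illumina NextSeq500. Binding signal is each hexamer's read frequency for a factor divided by its frequency for the tag-only sample.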

ERG = target: T2, ERG (Homo sapiens, UniProt P11308 1-479)
T2 sequence: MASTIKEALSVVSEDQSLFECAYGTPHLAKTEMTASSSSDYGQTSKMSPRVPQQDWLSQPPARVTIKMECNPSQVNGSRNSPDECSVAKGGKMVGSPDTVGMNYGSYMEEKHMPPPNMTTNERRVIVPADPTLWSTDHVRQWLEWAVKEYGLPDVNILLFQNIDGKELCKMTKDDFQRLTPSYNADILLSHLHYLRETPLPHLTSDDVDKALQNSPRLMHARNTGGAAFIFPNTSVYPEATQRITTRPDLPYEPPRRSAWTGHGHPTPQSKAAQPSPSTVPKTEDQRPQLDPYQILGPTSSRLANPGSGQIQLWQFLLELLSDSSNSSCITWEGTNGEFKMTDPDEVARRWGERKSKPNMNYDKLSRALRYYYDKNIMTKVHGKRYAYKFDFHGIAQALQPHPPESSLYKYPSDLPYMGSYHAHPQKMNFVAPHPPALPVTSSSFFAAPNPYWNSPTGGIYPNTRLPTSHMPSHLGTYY
Procedure, shortened: as §1

ELF1 = ELF1 (Homo sapiens, UniProt P32519 1-619)
Procedure, shortened: as §1

EHF = target: T3, EHF (Homo sapiens, UniProt Q9NZC4 1-300)
T3 sequence: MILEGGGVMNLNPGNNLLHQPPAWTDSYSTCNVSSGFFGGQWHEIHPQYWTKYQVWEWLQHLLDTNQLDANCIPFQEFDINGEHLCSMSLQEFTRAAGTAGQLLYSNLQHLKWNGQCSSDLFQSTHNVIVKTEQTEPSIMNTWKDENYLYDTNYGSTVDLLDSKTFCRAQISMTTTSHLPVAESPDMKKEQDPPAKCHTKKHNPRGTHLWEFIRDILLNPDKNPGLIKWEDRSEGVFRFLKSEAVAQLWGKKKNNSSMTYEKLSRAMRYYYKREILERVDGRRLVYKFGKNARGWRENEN
Procedure, shortened: as §1

SPIB = SPIB (Homo sapiens, UniProt Q01892 1-262)
Procedure, shortened: as §1

FEV = target: T4, FEV (Homo sapiens, UniProt Q99581 1-238)
T4 sequence: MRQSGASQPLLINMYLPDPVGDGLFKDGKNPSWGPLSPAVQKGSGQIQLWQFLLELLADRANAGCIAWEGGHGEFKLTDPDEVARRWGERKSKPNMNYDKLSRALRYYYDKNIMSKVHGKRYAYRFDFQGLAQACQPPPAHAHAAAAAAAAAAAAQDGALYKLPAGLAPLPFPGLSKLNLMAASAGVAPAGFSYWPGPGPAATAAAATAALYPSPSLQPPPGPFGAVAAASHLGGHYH
Procedure, shortened: as §1

ETV5 = ETV5 (Homo sapiens, UniProt P41161 1-510)
Procedure, shortened: as §1

ELF4 = ELF4 (Homo sapiens, UniProt Q99607 1-663)
Procedure, shortened: as §1

ELK4 = target: T5, ELK4 (Homo sapiens, UniProt P28324-2 1-405)
T5 sequence: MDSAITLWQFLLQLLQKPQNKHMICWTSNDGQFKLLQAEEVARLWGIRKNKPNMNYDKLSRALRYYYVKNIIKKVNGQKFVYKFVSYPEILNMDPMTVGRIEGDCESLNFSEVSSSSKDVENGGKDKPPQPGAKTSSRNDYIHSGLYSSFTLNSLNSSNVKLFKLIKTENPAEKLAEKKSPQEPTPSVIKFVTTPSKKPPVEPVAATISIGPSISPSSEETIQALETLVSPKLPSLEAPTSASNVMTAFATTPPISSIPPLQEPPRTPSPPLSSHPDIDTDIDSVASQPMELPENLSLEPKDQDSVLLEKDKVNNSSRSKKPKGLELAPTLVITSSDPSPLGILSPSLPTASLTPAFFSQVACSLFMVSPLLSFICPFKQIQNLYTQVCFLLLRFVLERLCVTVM
Procedure, shortened: as §1

ETV2 = target: T6, ETV2 (Homo sapiens, UniProt O00321 1-342)
T6 sequence: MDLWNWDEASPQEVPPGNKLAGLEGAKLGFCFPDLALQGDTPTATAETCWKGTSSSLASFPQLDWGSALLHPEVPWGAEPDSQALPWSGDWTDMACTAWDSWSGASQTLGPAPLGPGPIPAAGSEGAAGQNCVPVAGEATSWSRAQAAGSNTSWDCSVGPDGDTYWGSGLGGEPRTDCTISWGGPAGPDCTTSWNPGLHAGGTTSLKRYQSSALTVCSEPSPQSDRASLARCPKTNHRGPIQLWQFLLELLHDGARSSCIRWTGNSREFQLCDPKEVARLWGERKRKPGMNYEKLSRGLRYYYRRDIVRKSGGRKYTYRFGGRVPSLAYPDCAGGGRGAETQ
Procedure, shortened: as §1

ELF3 = target: T7, ELF3 (Homo sapiens, UniProt P78545 1-371)
T7 sequence: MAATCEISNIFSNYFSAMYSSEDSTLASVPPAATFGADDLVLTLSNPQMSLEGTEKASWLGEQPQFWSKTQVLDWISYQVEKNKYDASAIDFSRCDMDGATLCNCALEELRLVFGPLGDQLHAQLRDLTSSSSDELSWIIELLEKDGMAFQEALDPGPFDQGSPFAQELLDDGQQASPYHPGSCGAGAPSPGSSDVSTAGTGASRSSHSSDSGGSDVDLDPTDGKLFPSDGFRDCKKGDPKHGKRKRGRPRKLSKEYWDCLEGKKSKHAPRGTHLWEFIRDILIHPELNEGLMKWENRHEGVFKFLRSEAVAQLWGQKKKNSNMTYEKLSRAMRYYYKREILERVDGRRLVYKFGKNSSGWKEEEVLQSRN
Procedure, shortened: as §1

ETV1 = ETV1 (Homo sapiens, UniProt P50549 1-477)
Procedure, shortened: as §1

ERF = target: T8, ERF (Homo sapiens, UniProt P50548 1-548)
T8 sequence: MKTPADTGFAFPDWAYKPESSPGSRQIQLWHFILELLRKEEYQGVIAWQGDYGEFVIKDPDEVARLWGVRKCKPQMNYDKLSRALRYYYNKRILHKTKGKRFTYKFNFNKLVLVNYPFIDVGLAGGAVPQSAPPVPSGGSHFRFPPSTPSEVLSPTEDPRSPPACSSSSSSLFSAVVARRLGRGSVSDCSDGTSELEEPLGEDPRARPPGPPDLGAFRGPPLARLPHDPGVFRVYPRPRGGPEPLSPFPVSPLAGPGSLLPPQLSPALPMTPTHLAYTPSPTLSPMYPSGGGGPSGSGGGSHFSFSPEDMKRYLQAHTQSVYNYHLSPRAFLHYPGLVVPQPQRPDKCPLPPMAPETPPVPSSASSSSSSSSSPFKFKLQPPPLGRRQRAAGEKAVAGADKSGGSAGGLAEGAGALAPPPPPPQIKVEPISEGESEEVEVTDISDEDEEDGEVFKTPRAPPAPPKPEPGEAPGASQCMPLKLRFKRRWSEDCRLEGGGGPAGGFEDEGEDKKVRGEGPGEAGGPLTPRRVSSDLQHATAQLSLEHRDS
Procedure, shortened: as §1

ETV3L = target: T9, ETV3L (Homo sapiens, UniProt Q6ZN32 1-361)
T9 sequence: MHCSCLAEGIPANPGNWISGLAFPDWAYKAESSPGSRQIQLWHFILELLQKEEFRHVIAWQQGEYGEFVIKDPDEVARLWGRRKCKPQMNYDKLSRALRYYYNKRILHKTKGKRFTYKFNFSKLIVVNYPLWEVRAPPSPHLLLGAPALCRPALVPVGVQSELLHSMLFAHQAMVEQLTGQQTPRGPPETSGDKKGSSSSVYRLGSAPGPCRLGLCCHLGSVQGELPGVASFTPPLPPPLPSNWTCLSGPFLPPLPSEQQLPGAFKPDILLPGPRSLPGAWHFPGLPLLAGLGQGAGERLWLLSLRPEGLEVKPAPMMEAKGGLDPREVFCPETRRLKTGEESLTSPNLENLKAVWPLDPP
Procedure, shortened: as §1

ETS2 = target: T10, ETS2 (Homo sapiens, UniProt P15036 1-469)
T10 sequence: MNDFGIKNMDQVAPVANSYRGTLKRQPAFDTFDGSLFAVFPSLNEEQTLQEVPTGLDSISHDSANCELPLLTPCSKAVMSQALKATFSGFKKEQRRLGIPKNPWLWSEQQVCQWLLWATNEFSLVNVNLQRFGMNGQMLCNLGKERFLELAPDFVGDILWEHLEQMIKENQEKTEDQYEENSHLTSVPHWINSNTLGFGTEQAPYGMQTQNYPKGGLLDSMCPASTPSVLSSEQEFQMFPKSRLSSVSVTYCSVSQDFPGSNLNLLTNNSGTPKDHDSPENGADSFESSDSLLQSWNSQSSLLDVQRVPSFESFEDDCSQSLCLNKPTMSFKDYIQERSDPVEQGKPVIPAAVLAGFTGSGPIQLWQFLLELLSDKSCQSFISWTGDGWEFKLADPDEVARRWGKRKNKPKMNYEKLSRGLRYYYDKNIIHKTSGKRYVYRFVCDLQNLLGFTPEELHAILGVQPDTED
Procedure, shortened: as §1

SPDEF = target: T11, SPDEF (Homo sapiens, UniProt O95238 1-335)
T11 sequence: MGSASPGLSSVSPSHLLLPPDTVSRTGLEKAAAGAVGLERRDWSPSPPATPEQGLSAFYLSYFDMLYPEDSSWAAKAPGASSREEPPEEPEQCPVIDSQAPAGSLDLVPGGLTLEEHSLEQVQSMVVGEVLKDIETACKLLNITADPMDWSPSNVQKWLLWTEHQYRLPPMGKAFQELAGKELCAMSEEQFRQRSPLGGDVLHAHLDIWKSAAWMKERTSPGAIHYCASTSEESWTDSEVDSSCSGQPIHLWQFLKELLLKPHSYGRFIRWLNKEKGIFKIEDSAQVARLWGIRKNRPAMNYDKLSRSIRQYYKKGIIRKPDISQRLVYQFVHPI
Procedure, shortened: as §1

ETV7 = target: T12, ETV7 (Homo sapiens, UniProt Q9Y603 1-341)
T12 sequence: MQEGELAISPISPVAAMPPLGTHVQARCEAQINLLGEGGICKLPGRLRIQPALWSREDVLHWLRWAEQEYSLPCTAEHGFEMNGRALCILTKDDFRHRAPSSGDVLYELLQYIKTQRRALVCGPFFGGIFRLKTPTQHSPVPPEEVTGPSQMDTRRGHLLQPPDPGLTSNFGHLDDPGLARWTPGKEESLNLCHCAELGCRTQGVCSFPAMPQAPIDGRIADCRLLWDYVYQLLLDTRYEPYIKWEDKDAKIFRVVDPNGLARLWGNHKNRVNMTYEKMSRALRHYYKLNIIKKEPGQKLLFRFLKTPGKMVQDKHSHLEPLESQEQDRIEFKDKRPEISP
Procedure, shortened: as §1

ETV3 = target: T13, ETV3 (Homo sapiens, UniProt P41162-2 1-143)
T13 sequence: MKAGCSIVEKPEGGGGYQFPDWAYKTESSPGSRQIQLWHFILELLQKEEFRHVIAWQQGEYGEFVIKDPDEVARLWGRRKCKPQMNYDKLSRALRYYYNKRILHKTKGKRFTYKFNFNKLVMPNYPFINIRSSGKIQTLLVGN
Procedure, shortened: as §1

ETV6 = ETV6 (Homo sapiens, UniProt P41212 1-452)
Procedure, shortened: as §1

ETV6, sequence (P41212 whole entry): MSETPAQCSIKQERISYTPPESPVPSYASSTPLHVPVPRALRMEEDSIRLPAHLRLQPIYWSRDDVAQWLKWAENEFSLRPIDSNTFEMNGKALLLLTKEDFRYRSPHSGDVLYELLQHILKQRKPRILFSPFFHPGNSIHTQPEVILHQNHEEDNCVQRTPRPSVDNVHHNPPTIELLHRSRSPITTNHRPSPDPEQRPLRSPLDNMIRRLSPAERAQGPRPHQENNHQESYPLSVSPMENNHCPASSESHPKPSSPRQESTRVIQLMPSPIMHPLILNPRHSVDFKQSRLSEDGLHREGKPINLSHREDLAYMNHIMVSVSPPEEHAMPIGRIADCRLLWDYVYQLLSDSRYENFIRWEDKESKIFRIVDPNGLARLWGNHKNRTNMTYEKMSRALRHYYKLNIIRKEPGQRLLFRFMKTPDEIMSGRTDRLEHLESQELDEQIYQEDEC
ETV5, sequence (P41161 whole entry): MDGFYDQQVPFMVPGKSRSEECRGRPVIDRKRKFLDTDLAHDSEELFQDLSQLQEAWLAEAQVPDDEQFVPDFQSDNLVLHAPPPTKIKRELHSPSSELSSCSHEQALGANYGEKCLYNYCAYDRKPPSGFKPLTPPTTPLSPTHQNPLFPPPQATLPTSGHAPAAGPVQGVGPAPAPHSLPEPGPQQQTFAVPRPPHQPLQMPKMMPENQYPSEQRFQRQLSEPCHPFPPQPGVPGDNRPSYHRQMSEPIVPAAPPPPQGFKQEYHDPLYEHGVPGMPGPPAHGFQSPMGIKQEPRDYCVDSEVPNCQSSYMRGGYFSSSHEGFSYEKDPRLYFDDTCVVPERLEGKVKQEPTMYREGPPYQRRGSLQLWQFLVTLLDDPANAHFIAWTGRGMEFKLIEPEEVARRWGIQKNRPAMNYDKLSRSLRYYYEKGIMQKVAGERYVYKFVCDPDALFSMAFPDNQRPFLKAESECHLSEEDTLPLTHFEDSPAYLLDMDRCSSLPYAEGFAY
SPIB, sequence (Q01892 whole entry): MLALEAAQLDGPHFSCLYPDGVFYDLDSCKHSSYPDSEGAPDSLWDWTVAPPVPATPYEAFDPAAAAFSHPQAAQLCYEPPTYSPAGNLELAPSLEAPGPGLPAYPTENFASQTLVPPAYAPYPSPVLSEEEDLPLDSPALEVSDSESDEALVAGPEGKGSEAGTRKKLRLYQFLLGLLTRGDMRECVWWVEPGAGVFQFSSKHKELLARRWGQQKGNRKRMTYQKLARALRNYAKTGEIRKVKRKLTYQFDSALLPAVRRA
ELF1, sequence (P32519 whole entry): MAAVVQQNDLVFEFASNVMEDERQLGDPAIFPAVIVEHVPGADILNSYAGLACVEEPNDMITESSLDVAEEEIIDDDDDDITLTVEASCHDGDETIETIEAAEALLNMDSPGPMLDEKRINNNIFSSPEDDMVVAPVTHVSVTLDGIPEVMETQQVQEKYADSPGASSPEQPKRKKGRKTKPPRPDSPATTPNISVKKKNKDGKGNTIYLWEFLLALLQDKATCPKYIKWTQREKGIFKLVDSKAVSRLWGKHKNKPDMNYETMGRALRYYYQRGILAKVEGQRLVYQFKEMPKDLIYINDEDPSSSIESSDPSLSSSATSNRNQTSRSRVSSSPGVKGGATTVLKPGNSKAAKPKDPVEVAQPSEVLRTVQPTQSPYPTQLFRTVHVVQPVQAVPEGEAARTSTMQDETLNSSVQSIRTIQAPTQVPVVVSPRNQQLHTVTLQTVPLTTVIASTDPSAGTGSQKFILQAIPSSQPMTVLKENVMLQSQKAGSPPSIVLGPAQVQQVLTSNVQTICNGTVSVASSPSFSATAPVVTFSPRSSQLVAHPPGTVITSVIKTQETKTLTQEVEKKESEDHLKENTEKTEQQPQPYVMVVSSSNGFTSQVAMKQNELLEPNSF
ETV1, sequence (P50549 whole entry): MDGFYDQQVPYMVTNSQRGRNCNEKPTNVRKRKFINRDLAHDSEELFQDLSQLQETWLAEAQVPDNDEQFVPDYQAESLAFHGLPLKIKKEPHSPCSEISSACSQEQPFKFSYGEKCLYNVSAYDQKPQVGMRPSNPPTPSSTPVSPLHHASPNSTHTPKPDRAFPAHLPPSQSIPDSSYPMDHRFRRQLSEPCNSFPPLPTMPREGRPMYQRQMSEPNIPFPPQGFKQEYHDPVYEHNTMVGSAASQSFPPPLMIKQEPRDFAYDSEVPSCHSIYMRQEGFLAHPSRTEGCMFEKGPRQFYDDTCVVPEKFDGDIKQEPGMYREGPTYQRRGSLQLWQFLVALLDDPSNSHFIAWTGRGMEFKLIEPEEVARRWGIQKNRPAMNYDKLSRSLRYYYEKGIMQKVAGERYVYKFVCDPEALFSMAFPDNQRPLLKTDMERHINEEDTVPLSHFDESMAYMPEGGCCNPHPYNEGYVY
ELF4, sequence (Q99607 whole entry): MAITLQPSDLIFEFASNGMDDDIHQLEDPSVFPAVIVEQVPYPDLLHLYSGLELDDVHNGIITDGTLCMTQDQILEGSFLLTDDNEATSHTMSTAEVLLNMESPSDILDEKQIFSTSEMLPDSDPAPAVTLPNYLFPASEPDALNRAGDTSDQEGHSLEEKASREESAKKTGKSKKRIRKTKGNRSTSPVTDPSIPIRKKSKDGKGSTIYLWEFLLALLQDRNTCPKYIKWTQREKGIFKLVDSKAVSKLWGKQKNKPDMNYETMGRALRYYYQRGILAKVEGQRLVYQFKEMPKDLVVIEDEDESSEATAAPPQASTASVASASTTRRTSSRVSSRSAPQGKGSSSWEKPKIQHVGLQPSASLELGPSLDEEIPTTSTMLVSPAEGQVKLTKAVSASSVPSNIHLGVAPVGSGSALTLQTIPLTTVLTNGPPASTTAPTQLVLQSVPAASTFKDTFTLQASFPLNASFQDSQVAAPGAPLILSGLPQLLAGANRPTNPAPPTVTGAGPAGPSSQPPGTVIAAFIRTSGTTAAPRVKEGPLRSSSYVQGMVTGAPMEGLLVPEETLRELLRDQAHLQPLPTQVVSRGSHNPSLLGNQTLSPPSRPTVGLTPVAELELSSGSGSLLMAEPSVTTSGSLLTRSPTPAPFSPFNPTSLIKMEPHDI

Sequence: CCCCTA
- binding signal (ELK1): 1.07 fold enrichment (6-mer frequency, TF over GST control)
- binding signal (ERG): 1.05 fold enrichment (6-mer frequency, TF over GST control)
- binding signal (ELF1): 1.18 fold enrichment (6-mer frequency, TF over GST control)
- binding signal (EHF): 1.17 fold enrichment (6-mer frequency, TF over GST control)
- binding signal (SPIB): 1.08 fold enrichment (6-mer frequency, TF over GST control)
- binding signal (FEV): 1.13 fold enrichment (6-mer frequency, TF over GST control)
- binding signal (ETV5): 1.07 fold enrichment (6-mer frequency, TF over GST control)
- binding signal (ELF4): 1.2 fold enrichment (6-mer frequency, TF over GST control)
- binding signal (ELK4): 1.3 fold enrichment (6-mer frequency, TF over GST control)
- binding signal (ETV2): 1.06 fold enrichment (6-mer frequency, TF over GST control)
- binding signal (ELF3): 1.3 fold enrichment (6-mer frequency, TF over GST control)
- binding signal (ETV1): 1.07 fold enrichment (6-mer frequency, TF over GST control)
- binding signal (ERF): 1.04 fold enrichment (6-mer frequency, TF over GST control)
- binding signal (ETV3L): 1.13 fold enrichment (6-mer frequency, TF over GST control)
- binding signal (ETS2): 1.05 fold enrichment (6-mer frequency, TF over GST control)
- binding signal (SPDEF): 1.07 fold enrichment (6-mer frequency, TF over GST control)
- binding signal (ETV7): 1.06 fold enrichment (6-mer frequency, TF over GST control)
- binding signal (ETV3): 1.06 fold enrichment (6-mer frequency, TF over GST control)
- binding signal (ETV6): 1.22 fold enrichment (6-mer frequency, TF over GST control)

— PMC7862700, “An all-to-all approach to the identification of sequence-specific readers for epigenetic DNA modifications on cytosine”
